SMARCA2 activ: SMARCA2 function activation, primary screen; MG213 cells, MMTV-luciferase reporter, dexamethasone, overnight; activation, % at 9.1 µM; 1% of 370,000 active; in the data active = activation above about 7.8%;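 note: 0% = vehicle wells and 100% = reference activator wells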
DYRK1A inh: inhibitors of rat Dyrk1A kinase; Q63470; ADP-Glo luminescence, NFATc1 peptide; inhibition, % at 12.5 µM; 0.43% of 310,000 active; AID 504441; in the data active = inhibition above about 50%;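 note: plate controls were vehicle with enzyme for no effect and no enzyme for full effect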
CDK5 inh: CDK5/p35 (human) kinase inhibition; Q00535+Q15078; Recombinant CDK5/p35, ADP-Glo luminescence, 60 min; inhibition, % at 10 µM; 0.01% of 330,000 active; AID 488839;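 active = highest replicate inhibition of at least 50% and at least 75% of replicates reaching 50%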;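 note: plate controls were DMSO neutral control for no effect and GW8510 at 10 µM for full effect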
Target sequence (Q00535 whole entry, looked up): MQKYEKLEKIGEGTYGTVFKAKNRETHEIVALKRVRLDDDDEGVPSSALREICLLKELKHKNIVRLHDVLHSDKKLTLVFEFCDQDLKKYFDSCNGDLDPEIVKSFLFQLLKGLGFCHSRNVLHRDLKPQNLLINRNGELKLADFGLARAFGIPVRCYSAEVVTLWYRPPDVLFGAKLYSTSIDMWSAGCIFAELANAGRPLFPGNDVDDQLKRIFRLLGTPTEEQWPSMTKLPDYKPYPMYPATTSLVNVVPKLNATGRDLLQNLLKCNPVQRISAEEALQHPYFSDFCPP
Target sequence (Q15078 whole entry, looked up): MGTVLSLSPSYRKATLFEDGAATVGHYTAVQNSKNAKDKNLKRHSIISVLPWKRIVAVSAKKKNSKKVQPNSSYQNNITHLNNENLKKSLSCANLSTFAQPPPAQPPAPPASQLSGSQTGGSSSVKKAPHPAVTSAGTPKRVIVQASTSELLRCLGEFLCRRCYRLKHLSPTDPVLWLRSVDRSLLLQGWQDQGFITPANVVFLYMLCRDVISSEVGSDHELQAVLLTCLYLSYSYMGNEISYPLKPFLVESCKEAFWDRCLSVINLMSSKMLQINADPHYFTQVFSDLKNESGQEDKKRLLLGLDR
dFosB act: activators of mouse delta FosB homodimer. purified delta FosB, TAMRA-CDK5 oligo fluorescence polarization; percent of positive-control signal above neutral wells. activation, % at 25 µM. 0.99% of 340,000 active;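 active = mean activation above about 17%, with every replicate also reaching it, limit read from the data, passing the limit was not always enough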
Rtt109 Vps75: blocks Candida albicans Rtt109/Vps75 acetyltransferase activity | Q5AAJ8 | purified Rtt109/Vps75, ThioGlo CoA-SH fluorescence, 4 h | inhibition, % at 34.9 µM | 0.16% of 330,000 active | AID 540336;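 active = inhibition of at least 50% in every replicate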
esBAF inh: inhibitors of esBAF chromatin remodeling in mouse ES cells | 2% of 350,000 active | reporter increase, % at 12.5 µM | Bmi1-luciferase knock-in reporter, 24 h; 100% = twice the neutral-well signal; in the data active = activation above about 40%;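 note: 0% = median of the plate's neutral control wells and 100% = double that signal; a rise in the Bmi1 reporter signal indicates esBAF inhibition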
Active calls of the source: *; . = no result shown. The list is not random: actives were taken first. Their share in the collection is about 3.2%.

SMILES	SMARCA2 activ	DYRK1A inh	CDK5 inh	dFosB act	Rtt109 Vps75	esBAF inh
Cc1cc(C)c(NC(=O)Cn2nnc(C(=O)Nc3ccc(F)cc3F)c2N)c(C)c1	-1.4	-3.6	1.8	25.3*	-10.9	7.1
Cc1cc(C)c(NC(=O)Cn2nnc(C(=O)NCc3ccco3)c2N)c(C)c1	-2.1	0.5	0.1	9.0	18.5	2.1
CC(C)C(=O)Nc1ccc(-c2csc(-c3ccccc3)n2)cc1	5.1	-2.8	-1.0	0.5	-7.5	71.1*
C[C@H]1CN([C@@H](C)CO)C(=O)c2cc(NS(=O)(=O)c3ccc(Cl)cc3)ccc2O[C@@H]1CN(C)S(=O)(=O)c1ccc(F)cc1	.	.	.	.	.	-6.1
CC1CCCN(C(=O)c2sc3cc([N+](=O)[O-])ccc3c2Cl)C1 (stereo unspecified)	1.4	13.7	-0.6	-7.6	8.0	46.3*
CCOc1ccc(-c2nnc(SCC(=O)N3CCCC3)o2)cc1	-0.2	-5.6	0.5	-6.7	4.2	53.0*
O=C(c1ccco1)N1N=C(c2cccs2)CC1c1ccccc1O (stereo unspecified)	-0.7	.	2.0	26.7*	-3.3	.
CC(CC(=O)Nc1nc2ccccc2[nH]1)c1ccccc1 (stereo unspecified)	5.0	1.5	0.3	0.2	6.2	70.1*
Cc1ccccc1NC(=O)C1Cc2ccccc2CN1C(=O)c1ccco1 (stereo unspecified)	7.2	-2.1	-0.4	-8.7	4.7	54.9*
O=C(COC(=O)c1cc(=O)[nH]c2ccccc12)NCc1ccccc1	0.9	0.7	0.7	-0.7	-1.8	4.7
CN(C)CC(=O)Nc1ccc2c(c1)[C@@H]1C[C@H](CC(=O)N3CCc4ccccc4C3)O[C@@H](CO)[C@@H]1O2	.	.	.	.	.	8.6
CC1CCN(S(=O)(=O)c2ccc3c(c2)CC(C)N3C(=O)C2CCC2)CC1 (stereo unspecified)	-0.9	.	.	-7.8	10.6	4.3
CC=Cc1ccc2n(c1=O)C[C@H]1[C@H](CO)[C@@H](C(=O)NCCc3ccncc3)[C@@H]2N1CCC(F)(F)F (mixture of isomers)	.	.	.	.	.	2.0
O=C(O)c1ccc(N/N=C/C=C/c2ccccc2[N+](=O)[O-])cc1	-0.2	9.3	-0.6	3.3	-5.7	78.7*
Clc1ccccc1-c1nnc(-c2ccccc2Cl)o1	3.7	3.3	-1.0	-22.7	-3.9	71.0*
Cc1ccc(Oc2ccc(/C=N/O)cn2)cc1	2.8	-0.9	0.6	-5.3	-3.1	48.0*
C[C@H]1CN([C@@H](C)CO)C(=O)c2cc(NS(=O)(=O)c3cccs3)ccc2O[C@H]1CN(C)Cc1ccc(C(=O)O)cc1	.	.	.	.	.	-1.4
CC(C)NC(=O)N(C)C[C@@H]1Oc2ccc(NC(=O)C3CCCCC3)cc2CC(=O)N([C@@H](C)CO)C[C@H]1C	.	.	.	.	.	-2.8
CC(C)c1ccc(-c2nn(-c3ccccc3)cc2C2C(C#N)=C(N)OC3=C2C(=O)CC(C)(C)C3)cc1 (stereo unspecified)	-2.4	2.4	1.3	-8.3	-4.0	51.7*
O=c1cc(CN2CCN(c3ccccc3F)CC2)c2cc(O)c(-c3ccccc3)cc2o1	-1.0	7.2	-0.3	-3.9	-3.2	.
COc1ccc(C2=Nc3ccccc3NC(=O)C2N(C(=O)c2cnc(C)cn2)c2ccc(N3CCOCC3)cc2)cc1 (stereo unspecified)	-1.7	.	.	.	.	47.7*
COc1ccc(NC(=O)c2c(Cl)nc3ccccn23)cc1	-3.3	0.1	-2.6	4.9	-2.7	3.8
C[C@@H](O)C#Cc1cnc2c(c1)C(=O)N([C@@H](C)CO)C[C@H](C)[C@H](CN(C)Cc1cccc(F)c1)O2	.	.	.	.	.	2.1
O=C(NCC[C@@H]1CC[C@@H](NS(=O)(=O)c2cccc(F)c2)[C@@H](CO)O1)C1CCCCC1	.	.	.	.	.	6.3
COC(=O)c1ccc(N2CCN(c3ccccc3)CC2)nc1	1.8	1.7	0.9	-3.7	16.0	49.5*
SMILES	SMARCA2 activ	DYRK1A inh	CDK5 inh	dFosB act	Rtt109 Vps75	esBAF inh
CSc1ccc(/C=N/NC(=O)c2ccccc2Cl)cc1	3.2	4.9	1.3	1.0	-7.1	78.7*
COC(=O)[C@@H]1[C@@H](CO)[C@@H]2Cn3c(ccc(C4=CCCCC4)c3=O)[C@@H]2N1Cc1ccc2c(c1)OCO2	.	.	.	.	.	4.3
C[C@@H]1CN([C@@H](C)CO)C(=O)Cc2cc(NS(=O)(=O)c3ccc(Cl)cc3)ccc2O[C@H]1CN(C)S(=O)(=O)c1ccccc1	.	.	.	.	.	-2.7
C[C@@H]1CN([C@@H](C)CO)C(=O)c2cc(NS(=O)(=O)c3ccc(F)cc3)ccc2O[C@H]1CN(C)S(=O)(=O)c1cccs1	.	.	.	.	.	5.3
Cc1ccc(CN2CCN(c3ccccc3)CC2)o1	-1.2	2.8	-4.3	-3.1	0.5	-2.2
COCCNC(=O)C(=O)Nc1cccc(Br)c1	3.7	8.9	0.3	-0.9	-1.5	56.9*
O=C(O)c1ccccc1NS(=O)(=O)c1cccc(C(F)(F)F)c1	-0.3	-0.7	-0.8	-0.5	0.5	4.3
